Screens from PubChem.
In the library only some 3.5% were active in any assay of this set; here they are far more common.
FBW7 activator = human FBW7 E3 ligase activation, primary screen. Q969H0. AlphaScreen FBW7–phospho-cyclin E peptide binding, activator screen. normalized activity (activation), % at 26.1 µM. 0.13% of 650,000 active; in the data active = normalized activity above about 1.9%;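 note: purified mutant Fbw7 with reduced substrate affinity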
Target sequence (Q969H0 whole entry, looked up): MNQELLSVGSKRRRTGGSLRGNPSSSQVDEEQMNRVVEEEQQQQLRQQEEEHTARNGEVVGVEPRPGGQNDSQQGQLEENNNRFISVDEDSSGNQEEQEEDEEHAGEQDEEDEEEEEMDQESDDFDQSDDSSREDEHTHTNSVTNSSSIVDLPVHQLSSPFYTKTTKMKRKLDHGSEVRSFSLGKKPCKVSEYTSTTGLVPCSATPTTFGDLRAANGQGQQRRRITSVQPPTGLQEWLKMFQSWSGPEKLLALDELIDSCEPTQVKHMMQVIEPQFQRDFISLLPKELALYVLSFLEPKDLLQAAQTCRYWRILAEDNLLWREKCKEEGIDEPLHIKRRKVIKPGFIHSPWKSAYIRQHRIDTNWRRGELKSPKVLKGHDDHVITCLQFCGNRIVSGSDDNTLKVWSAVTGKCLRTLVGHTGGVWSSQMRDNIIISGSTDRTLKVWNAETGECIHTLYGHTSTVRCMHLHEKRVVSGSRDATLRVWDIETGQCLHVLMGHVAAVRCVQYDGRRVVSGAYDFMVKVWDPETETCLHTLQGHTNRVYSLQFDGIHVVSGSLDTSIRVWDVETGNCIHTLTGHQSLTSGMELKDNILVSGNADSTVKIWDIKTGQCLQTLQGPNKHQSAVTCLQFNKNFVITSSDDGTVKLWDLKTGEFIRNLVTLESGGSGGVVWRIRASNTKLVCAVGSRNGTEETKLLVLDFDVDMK
TEAD-YAP inh = TEAD-YAP interaction inhibition; HEK-TIYL cells, TEAD-Gal4/YAP UAS-luciferase luminescence; inhibition, % at 9.12 µM; 1.4% of 640,000 active; AID 1259422; in the data active = inhibition above about 32%;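 note: 0% = median of test compound wells and 100% = reference inhibitor wells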
MITF primary = inhibitors of human MITF | 0.91% of 650,000 active | inhibition, % at 2.6 µM | AlphaScreen MITF homodimerization, bead proximity signal; in the data active = inhibition above about 50%;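 note: 0% = vehicle wells with protein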
GPR151 ag = activates the human receptor GPR151; PathHunter beta-arrestin GPR151 cells, luminescence; activation, % at 11.2 µM; 1% of 650,000 active; in the data active = activation above about 4.9%;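 note: 0% = median of compound wells and 100% = cells with positive control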
GPR151 confirm = confirmation of human GPR151 activators. shares compounds with GPR151 ag. GPR151 PathHunter beta-arrestin cells, luminescence, 90 min; % of EA-reagent control over plate median. activation, % at 11.2 µM. 6,700 tested, under 10 active. AID 1508609;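 active = mean percent activation across replicates above the confirmation screen cutoff of 4.91%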
GPR119 counter = activates human GPR119 in a GPR151 counter-screen; shares compounds with GPR151 ag; GPR119 PathHunter beta-arrestin cells, luminescence, 90 min; 0 = compound-well median, 100 = enzyme-acceptor control; activation, % at 11.2 µM; 0.3% of 6,700 active; AID 1508611;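 active = mean percent activation in the counterscreen above 29.09%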;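 note: counterscreen on off-target GPR119 to flag nonselective hits from the GPR151 activator screen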
An asterisk follows results filed as active; · = no result shown.

SMILES	FBW7 activator	TEAD-YAP inh	MITF primary	GPR151 ag	GPR151 confirm	GPR119 counter
CCCCC(c1nnnn1CCOC)N1CCN(c2ccccc2)CC1 (centres undefined)	0.0	-0.9	7.1	5.1*	1.0	8.6
O=C(c1ccccc1)N(Cc1cc2ccccc2[nH]c1=O)CC1CCCO1 (centres undefined)	-0.1	4.0	-16.9	0.6	·	·
Cc1cccc(NC(c2cccc(O)c2)c2ccc3ccc(C)nc3c2O)n1 (centres undefined)	-0.1	10.6	16.6	0.0	·	·
CC(=O)N1CCN(Cc2ccccc2)CC1C(=O)NCc1ccccc1 (centres undefined)	0.1	-2.4	4.9	5.5*	1.0	-6.6
COc1cc(/C=C/c2nc3cc(Cl)ccc3c(=O)n2-c2cccc(C)c2)cc(OC)c1OC	0.0	-24.9	-5.0	0.6	·	·
O=C(/C=C/c1ccccc1)OCCN1CCOCC1	0.6	-0.3	9.1	0.4	·	·
O=C(COc1ccc(C(=O)N2CCN(CCc3ccccc3)CC2)cc1)C1CC1	0.2	2.8	15.1	5.1*	-1.0	7.3
Cn1c2c(c(=O)n(C)c1=O)C(C(F)(F)F)(C(F)(F)F)N=C(c1ccccc1)N2	-0.1	2.4	1.3	2.9	·	·
C/C(Cn1nnc([N+](=O)[O-])n1)=N/NC(=O)COc1ccccc1Cl	0.0	0.4	-3.7	-0.3	·	·
CN(C)S(=O)(=O)c1ccc(NC(=O)CSc2nnc(Nc3ccccc3)s2)cc1	0.0	-3.9	5.0	-1.1	·	·
CCOc1ccccc1CNCCNC(=O)c1nonc1N	0.1	6.5	7.1	6.3*	-0.1	-6.2
COc1cc2nc(Nc3nccc4ccccc34)nc(NCCCN3CCCC3=O)c2cc1OC	0.0	-3.9	3.5	5.6*	-0.4	-1.3
CCc1ccc(-c2cc(C(=O)NC(C)C3CC4CCC3C4)c3ccccc3n2)cc1 (centres undefined)	0.1	7.1	10.4	0.4	·	·
COc1ccc(Br)cc1S(=O)(=O)N1CCN(c2ccc(N3CCCC3)nn2)CC1	-0.1	6.5	2.6	7.7*	0.6	3.4
C=CCn1c(=O)c2c(nc3n(-c4ccc(Cl)cc4)c(C)c(C)n23)n(C)c1=O	0.3	11.4	12.5	-1.0	·	·
Cn1nccc1Nc1nc(C(=O)NCc2cccnc2)cs1	0.0	-2.9	-2.4	5.3*	-1.0	-13.3
O=C(c1nc2sccn2c1CNCC(c1cccnc1)N1CCOCC1)N1CCCC1 (centres undefined)	0.0	13.2	6.1	9.8*	-0.2	-1.4
O=C(NCC1(c2ccc(F)cc2)CC1)Nc1ccccc1Cl	-0.1	-0.2	-0.8	-0.1	·	·
CCOC(=O)C1(CCOc2ccccc2)CCN(C(=O)c2ccsc2)CC1	-0.1	-6.0	-3.6	-0.9	·	·
COCCCNC(CC(=O)Nc1cccc(Cl)c1)C(=O)O (centres undefined)	0.0	-4.3	9.6	-0.7	·	·
CN(C)c1ccc(C(=O)Nc2sccc2C#N)cc1	0.0	8.5	-2.3	-8.0	·	·
O=C(CC(NCCO)C(=O)O)Nc1ccccc1 (centres undefined)	0.0	0.9	-6.9	6.8*	1.1	-0.7
COc1ccc(C(=O)N2CCN(Cc3cc(OC)c(O)c(OC)c3)CC2)cc1	-0.1	5.4	26.3	-0.9	·	·
C=CCc1cc(/C=C2/C(=N)N3OC(C)=CC3=NC2=O)cc(OC)c1OC	-0.1	-0.9	-7.0	1.0	·	·
CC(=O)Nc1ccc(N(C)C(C)=O)cc1	0.0	1.2	6.5	0.0	·	·
SMILES	FBW7 activator	TEAD-YAP inh	MITF primary	GPR151 ag	GPR151 confirm	GPR119 counter
CCC(C)(C)NS(=O)(=O)c1cc(Br)cnc1N	0.0	-2.6	2.7	6.0*	-0.5	9.2
COCC(=O)N1CCN(CC(=O)c2ccco2)CC1	0.1	4.9	9.0	4.9*	0.0	-6.5
CCOc1cc(C(=O)N2CCc3cc(OC)c(OC)cc3C2COc2ccc(F)cc2)cc(OCC)c1OCC (centres undefined)	0.5	-7.8	25.8	-0.8	·	·
Nc1nc(SCC(=O)NCc2ccccc2)[nH]c(=O)c1-c1ccccc1	0.0	8.4	2.5	6.8*	0.4	-0.3
N#C/C(=C\c1cc(Cl)cc(Cl)c1O)c1nc2ccccc2s1	0.0	-0.6	-1.9	-0.7	·	·
CC(=O)N1CCC(N(C(=O)Nc2cccc(Cl)c2C)C(C)C)CC1	-0.1	-0.5	4.0	0.5	·	·
O=C1c2ccc([N+](=O)[O-])cc2C(=O)N1c1c[nH]c(=O)[nH]c1=O	-1.7	9.3	1.4	5.1*	0.4	0.8
COc1ccc(C2(O)CCN(CC(=O)NC(C)(C)C)CC2C)cc1 (centres undefined)	-0.3	-32.8	-6.4	-0.3	·	·
Cc1ccc(-c2cnn3c(N4CCCCC4CCO)ccnc23)cc1C (centres undefined)	0.3	7.4	3.2	0.3	·	·
Cc1cc(S(=O)(=O)NCCC2=CCCCC2)ccc1-n1cnnn1	0.1	-12.8	9.0	0.0	·	·
CCCC1=C(C(=O)OCC)C(c2ccc(Br)cc2)NC(=O)N1 (centres undefined)	0.0	13.3	14.2	1.0	·	·
Cc1ccnc(SCC(=O)NC(C)CCc2ccccc2)n1 (centres undefined)	-0.1	-1.4	0.3	-1.1	·	·
O=C(Nc1ccccc1[N+](=O)[O-])c1cc(S(=O)(=O)N2CCCCC2)ccc1Cl	0.0	7.9	3.2	-0.6	·	·
COc1ccc2c(c1)c(CC(=O)Nc1nnc(C)o1)c(C)n2C(=O)c1ccc(Cl)cc1	-0.4	8.7	12.8	5.7*	1.0	1.9
NC(=O)CN1C(=O)N(c2ccc(Cl)cc2)S(=O)(=O)c2ccccc21	0.6	10.7	10.3	-0.2	·	·
CC(C)Sc1nc2c(c(=O)[nH]1)C(c1cccs1)C1=C(CCCC1=O)N2 (centres undefined)	-0.1	2.2	11.3	5.2*	1.2	5.6
CCC(=O)NC(c1ccc2c(c1)OCO2)c1cc(Cl)c2cccnc2c1O (centres undefined)	-0.4	4.6	13.7	-0.6	·	·
COc1ccc(NC(=O)C2CC3CCCN3C23C(=O)N(C)c2ccccc23)cc1OC (centres undefined)	0.2	-2.9	3.9	5.2*	0.8	5.1
CCCC1C(C#N)=C(SCc2cccc([N+](=O)[O-])c2)NC(C)=C1C(C)=O (centres undefined)	-0.1	6.1	2.7	-0.2	·	·
FC(F)(F)c1ccc(-c2cnnc(N3CCN(Cc4cccnc4)CC3)n2)cc1	-0.2	6.4	-2.3	6.0*	-0.4	-2.4
CCOC(=O)c1cnc(SC2CC(=O)N(c3cccc(F)c3)C2=O)nc1N (centres undefined)	0.0	0.4	-1.7	7.5*	0.1	4.0
COc1cccc(CN2C(=O)C3C(C(=O)Nc4cccc(C)c4)C4C=CC3(O4)C2C(=O)NC2CCCCC2C)c1 (centres undefined)	-0.1	2.9	-3.9	5.5*	-0.2	8.6
CCCC(C(=O)O)C(C)CC(=O)Nc1ccccc1Cl (centres undefined)	0.9	10.8	3.3	-0.5	·	·
